Growth data for 13 molecules are collected here from PubChem BioAssay (NCI).

Among the test systems are NCI-H23 lung; NCI-H226 lung; HOP-62 NSCLC; NCI-H460 lung; HOP-92 NSCLC; NCI-H522 lung; A549/ATCC NSCLC; 786-0 renal; COLO 205 colon; NCI-H322M lung.
Holding throughout (assay): NCI-60 one-dose screen, 48 h (100 = growth as untreated, 0 = no growth, -100 = all killed)
Holding throughout (settings): 10 µM unless noted

This is part of a sample that, as a whole, favours compounds with a hit. Of some 83,000 tested, about 20% had one in any assay.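 Compound tested at a single concentration for 48 hours in 96-well plates; a percent growth value below 10 was scored as active.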 Unmarked numbers belong to inactive results. Activity calls are given as the source filed them.

For `O=c1cc(C2NNC(=S)N2)c2ccc3ccccc3c2o1` (stereo unspecified), the growth with NCI-H23 lung is 91.6%; in the test with NCI-H226 lung it was 101%; with HOP-62 NSCLC, 95.1%; with NCI-H460 lung, 98.6%; in the test on HOP-92 NSCLC, 103%; in the test with NCI-H522 lung it was 87.1%. Also, the growth in the test on A549/ATCC NSCLC was 108%; in the test with 786-0 renal, 100%; in the test on COLO 205 colon, 104%.
For the molecule `COc1ccc(-c2nc(SC(C)C)nc(NNC(N)=S)c2C#N)cc1`, the growth with NCI-H23 lung is 69.7%; with NCI-H322M lung it was 91.3%; with HOP-62 NSCLC it was 63.7%; in the test on NCI-H460 lung, 22.4%; in the test on HOP-92 NSCLC, 41.2%; in the test with NCI-H522 lung it was 12.8%. Besides, the growth was 49.2% in the test with A549/ATCC NSCLC, 85% with 786-0 renal and 99.9% in the test on COLO 205 colon.
On to `COc1ccc2[nH]c(O)c(/C=c3/cc4c(c(-c5cc(OC)c(OC)c(OC)c5)n3)=Nc3ccccc3-4)c2c1`, for which the growth in the test with NCI-H23 lung is 50.7%; in the test on NCI-H226 lung it was 67.1%; in the test on HOP-62 NSCLC, 86.2%; with NCI-H460 lung, 71.6%; in the test with HOP-92 NSCLC it was 39.8%; in the test on NCI-H522 lung, 50.4%. Also, the results for the growth with A549/ATCC NSCLC, in the test with 786-0 renal and in the test with COLO 205 colon were 72.5%, 67.1% and 59.4%, respectively.
Take `O=C(O)CN1C(=O)CCC1=O`: the growth is 104% with NCI-H23 lung; 101% in the test on NCI-H226 lung; 97.1% in the test on HOP-62 NSCLC; 115% with NCI-H460 lung; 97.2% with HOP-92 NSCLC; 103% in the test with NCI-H522 lung. In addition, the results for the growth in the test with A549/ATCC NSCLC, in the test with 786-0 renal and in the test on COLO 205 colon were 98.4%, 105% and 118%, respectively.
With `CC1(c2ccccc2)NC(=O)N(NC(=O)CSc2nc(-c3cccs3)nc3ccccc23)C1=O` (stereo unspecified), the growth was 89.7% in the test on NCI-H23 lung; 91.1% with NCI-H226 lung; 88.7% with HOP-62 NSCLC; 107% in the test on NCI-H460 lung; 77.4% in the test on HOP-92 NSCLC; 82.3% in the test on NCI-H522 lung. In addition, the growth in the test on A549/ATCC NSCLC is 79.1%; in the test on 786-0 renal, 94.1%; in the test with COLO 205 colon it was 124%.
As for `CCN(CC)c1ccc(C(=O)c2ccc(N(CC)CC)cc2)cc1`, the growth in the test on NCI-H23 lung was 3.77% (active); with NCI-H226 lung, 48.5%; with HOP-62 NSCLC, 29.2%; with NCI-H460 lung it was 6.72% (active); in the test on HOP-92 NSCLC, 51.2%; with NCI-H522 lung, 3.66% (active). The growth with A549/ATCC NSCLC was 31.9%; in the test on 786-0 renal it was 4.16% (active); in the test with COLO 205 colon, -29% (active).
With `O=C1NC(=Nc2ccc(Cl)cc2)S/C1=C\c1cn(-c2ccccc2)nc1-c1ccccc1`, the growth is 93.4% in the test with NCI-H23 lung; 93.4% in the test on NCI-H226 lung; 44.6% with NCI-H460 lung; -0.936% (active) in the test on HOP-92 NSCLC; 75.4% in the test with NCI-H522 lung; 34.9% in the test on A549/ATCC NSCLC. In addition, the growth in the test with 786-0 renal was 85.5%; in the test on COLO 205 colon, 96.7%.
Turning to `N#CC1=C(NC=O)Oc2c(ccc3ccccc23)C1c1ccccc1` (stereo unspecified), the growth in the test on NCI-H23 lung is 38.5%; in the test with NCI-H226 lung it was 62.6%; in the test with HOP-62 NSCLC, 21.1%; in the test on NCI-H460 lung, 19.9%; in the test with HOP-92 NSCLC, 42.6%; with NCI-H522 lung, -2.8% (active). The results for the growth in the test with A549/ATCC NSCLC, with 786-0 renal and in the test on COLO 205 colon were 36.3%, 22% and 96.4%, respectively.
With `CCOC(=O)c1ccc(N2NC(=O)/C(=C/c3ccc([N+](=O)[O-])o3)C2=O)cc1`, the growth in the test on NCI-H23 lung is 108%; with NCI-H226 lung, 120%; with HOP-62 NSCLC, 109%; in the test on NCI-H460 lung, 111%; in the test with HOP-92 NSCLC it was 105%; in the test with NCI-H522 lung, 60.7%. In addition, the growth was -1.33% (active) in the test on A549/ATCC NSCLC, 116% in the test with 786-0 renal and 129% with COLO 205 colon.
As to `O=C(N/N=C/C=C/c1ccc([N+](=O)[O-])o1)c1cc2ccccc2cc1O`, the growth is -54.6% (active) in the test with NCI-H23 lung; -72.3% (active) in the test on NCI-H226 lung; -33.9% (active) with HOP-62 NSCLC; -14.3% (active) in the test with NCI-H460 lung; -47.5% (active) in the test with HOP-92 NSCLC; -62.9% (active) in the test with NCI-H522 lung. Moreover, the growth in the test on A549/ATCC NSCLC was 4.04% (active); in the test on 786-0 renal, -18.4% (active); in the test on COLO 205 colon, -100% (active).
For the molecule `Cc1ccc(-n2nc3c(c(C#N)c2=O)CC(c2ccccc2Cl)C([N+](=O)[O-])=C3O)cc1` (stereo unspecified), the growth is 101% in the test on NCI-H23 lung; 102% in the test on NCI-H226 lung; 91% in the test with HOP-62 NSCLC; 99.3% in the test with NCI-H460 lung; 103% in the test with HOP-92 NSCLC; 89% with NCI-H522 lung. The growth in the test on A549/ATCC NSCLC is 95.4%; with 786-0 renal, 102%; with COLO 205 colon, 108%.
In the case of `O=[N+]([O-])c1ccc(-c2cc(-c3ccc(Nc4nc(Nc5ccc(Cl)cc5)nc(Nc5ccc(Cl)cc5)n4)cc3)no2)cc1`, the growth is 84.1% in the test on NCI-H23 lung; 109% in the test on NCI-H226 lung; 87.4% in the test with HOP-62 NSCLC; 95.9% with NCI-H460 lung; 66.1% in the test with HOP-92 NSCLC; 80.9% with NCI-H522 lung. For the same molecule, the growth with A549/ATCC NSCLC was 88.6%; in the test with 786-0 renal it was 89.7%; with COLO 205 colon, 95.4%.
Consider `C=CC(=O)Nc1cccc(Oc2nccc(Nc3nnc(C4CC4)s3)n2)c1`, for which the growth with NCI-H23 lung was 97.1%; with NCI-H226 lung it was 101%; in the test on HOP-62 NSCLC, 110%; in the test on NCI-H460 lung, 95.6%; with HOP-92 NSCLC, 66.1%; in the test with NCI-H522 lung, 86.8%. The growth is 103% in the test with A549/ATCC NSCLC, 86.6% with 786-0 renal and 107% with COLO 205 colon.
